Compound activity deposited in PubChem by several laboratories.
Sa RN4220 lethal – kills Staphylococcus aureus RN4220. inhibition, % (concentration not given with the values). S. aureus RN4220 growth, OD600, 16 h. 0.33% of 330,000 active. AID 1259311; in the data active = inhibition above about 85%;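 also: plate controls were untreated cells for no effect and reference antibiotic for full effect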
BJeLR lethal – BJeLR cell viability loss | BJeLR (HRASV12) viability, CellTiter-Glo ATP luminescence, 48 h | inhibition, % (test concentration not listed) | 0.17% of 300,000 active; in the data active = inhibition above about 50%
RecA splice inh – inhibitors of M. tuberculosis RecA intein splicing; P9WHJ3; AID 2221; cell-free RecA intein splicing, fluorescence; inhibition, % (test concentration not listed); 0.75% of 290,000 active; in the data active = inhibition above about 30%;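 also: 0% = vehicle wells and 100% = reference inhibitor control wells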
CCHFV vOTU inh – blocks the CCHF virus ovarian tumor domain protease | 0.55% of 370,000 active | AID 651958 | CCHFV vOTU protease, Pep-AMC fluorescence | inhibition, % at 11.5 µM; in the data active = inhibition above about 30%; also: 0% = vehicle wells with enzyme and 100% = no enzyme wells
ugtP null kill – growth inhibition of S. aureus ugtP deletion strain | 0.54% of 330,000 active | AID 1259309 | S. aureus RN4220 ugtP deletion, OD600 growth, 16 h | growth inhibition, % (test concentration not listed); in the data active = growth inhibition above about 68%;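 also: plate controls were untreated wells for no effect and antibiotic for full effect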
Mtb hypoxia inh – inhibitors of hypoxia-regulated fluorescent reporter in Mycobacterium tuberculosis; M. tuberculosis hypoxia-regulated fluorescent reporter, fluorescence; fluorescence inhibition, % (test concentration not listed); AID 1159583; 0.1% of 300,000 active; in the data active = fluorescence inhibition mostly above about 23%, no sharp cut-off; inactive = mostly below about 17%
* hit, by the source's call; . = no result shown; ! = a repeat was not active. A selection: hits, their analogues and other compounds. The true share with any hit is near 1.6%.

SMILES	Sa RN4220 lethal	BJeLR lethal	RecA splice inh	CCHFV vOTU inh	ugtP null kill	Mtb hypoxia inh
O=C1C=C2C=CC3C[C@]2(O1)C1CCCCN31 (some centres not stated)	5.6	.	.	.	-0.8	18.0
Cc1cc(NC(=O)CSc2nc3cc(Cl)ccc3o2)no1	3.1	5.7	-2.0	9.3	0.5	6.0
CCN1C(=O)C2C(c3ccc(-c4cccc(Cl)c4)cc3)N[C@@](CC(C)C)(C(=O)OC)C2C1=O (some centres not stated)	-3.5	.	.	.	19.9	2.6
COC(=O)c1c(NC(=O)c2cccnc2)sc(C(=O)N(C)C)c1C	4.0	-7.7	1.5	7.2	5.0	0.9
Cc1cccc(C(=O)NC(=S)Nc2ccc(Cc3ccncc3)cc2)c1	-0.6	2.6	2.1	11.9	78.5	17.2
CCOc1ccc(NC(=O)CN2C(=O)SC(=Cc3cccn3C)C2=O)cc1	0.8	.	.	.	-5.5	-1.1
CCN(CC)C(=O)C(=Cc1cccc([N+](=O)[O-])c1)NC(=O)c1ccco1	2.3	.	.	.	-4.6	-1.5
CC(C(=O)N1CCc2ccccc21)N1CCN(c2cccc(C(F)(F)F)c2)CC1 (configuration not stated)	-4.1	-8.2	.	-6.0	89.6*	3.4
C[C@]12C(=O)N(c3ccccc3)C(=O)N1C1c3ccccc3OCC1C2c1ccccc1 (some centres not stated)	-3.8	.	.	.	-0.9	-0.9
COC(=O)c1ccccc1Sc1ncnc2onc(C)c12	2.6	-2.2	45.8*	-0.1	2.7	8.8
CCCCC(C)=NNC(=O)Nc1ccccc1	3.9	.	.	.	-1.0	6.8
C(=N\Nc1nc2ccccc2[nH]1)/c1ccccn1	.	53.7*	15.1	-7.3	.	.
COc1cc(NS(=O)(=O)c2ccc(Nc3nc(-c4ccccn4)cs3)cc2)nc(OC)n1	-3.1	2.4	4.3	-1.8	89.5*	-3.5
CCN1C(c2ccccc2)C(C)C(=O)C(C)C1c1ccccc1 (configuration not stated)	-13.3	-1.1	12.4	-8.2	90.6*	2.0
CC(C=NNC(=O)CSc1ccccn1)=Cc1ccc(C(C)C)cc1	1.1	.	.	.	-18.7	-0.2
COc1cc(C2(c3ccc(O)c(OC)c3)C(=O)Nc3c(C)cc(Br)cc32)ccc1O	0.2	-5.3	42.3*	4.0	-30.9	9.2
CCN(CC)C(=S)SSC(=S)N(CC)CC	28.4	0.1	-4.6	-8.6	99.4*	6.2
CCOc1cccc(C(=O)NC(=S)Nc2ccc(N3CCN(CC)CC3)cc2)c1	2.1	2.4	-1.3	-6.1	93.6*	21.6
O=C(Nc1ccccc1)C1=CC(c2ccc(C(F)(F)F)cc2)CC(OCc2ccc(CO)cc2)O1 (configuration not stated)	-1.5	.	.	.	9.1	20.6
CCC[C@@H](CN1CCC[C@H]1CN1C(N)=NC[C@H]1CC(C)C)N1C[C@@H]([C@H](C)CC)N(CCc2ccc(Cl)c(Cl)c2)C1=N	100.2*	.	.	1.6	100.1*	.
COc1cc(OC)c(C2CC(=O)N3CN(C)CSC3=C2C#N)cc1OC (configuration not stated)	-9.5	-2.4	1.1	5.8	-7.4	1.7
O=C(CCN1C(=O)/C(=C\c2cccc(Br)c2)SC1=S)NCCCN1CCOCC1	5.0	84.9*	6.1	5.9	1.4	2.3
Cc1ccc(S(=O)(=O)N2C(c3cccs3)CC=C(C(=O)O)C2c2ccccc2)cc1 (configuration not stated)	17.0	.	.	.	-6.7	8.7
COc1cc(/C=C2/SC(=O)NC2=O)ccc1Oc1ccc([N+](=O)[O-])cc1[N+](=O)[O-]	5.4	-3.7	17.0	-2.2	19.8	9.0
CC(C)Sc1nc2c(c(=O)n(C)c(=O)n2C)n1Cc1ccc(Cl)cc1	-13.1	12.1	4.6	5.1	-0.5	37.8*
SMILES	Sa RN4220 lethal	BJeLR lethal	RecA splice inh	CCHFV vOTU inh	ugtP null kill	Mtb hypoxia inh
Cc1cc[n+](-c2[nH]c(=O)sc2C=NNC([S-])=Nc2ccccc2)cc1	3.9	.	.	.	-4.4	14.4
CCOc1cc(/C=C2\COc3ccccc3C2=O)cc(Br)c1OCC(=O)N(C)C	24.2	65.3*	14.5	6.5	18.9	1.8
COC(=O)C1=C(C)N(c2ccc(Cl)cc2)/C(=C/c2ccc(O)cc2)C1=O	47.9	-6.2	-2.9	3.6	-3.5	-1.0
CCN(CC)c1ccc(C=C2C(=O)N(C)C(=S)N(C)C2=O)o1	4.7	4.1	-0.6	8.6	3.3	45.8*
COc1c2ccoc2c(OCC(O)C(C)(C)O)c2oc(=O)ccc12 (configuration not stated)	2.0	.	.	.	-0.8	1.2
CN(Cc1cnc2nc(N)nc(N)c2n1)c1ccc(C(=O)N[C@@H](CCC(=O)O)C(=O)O)cc1	.	75.9*	-14.1	-47.7	.	.
CC1CC[C@]2(C(=O)O)CC[C@]3(C)C(=CCC4[C@@]5(C)CCC(O)C(C)(C)C5CC[C@]43C)C2C1C (some centres not stated)	100.4*	.	.	.	99.7*	-2.1
CC1(CC(=O)N/N=C/c2ccc(OCc3ccc(Cl)cc3Cl)cc2)OCCCO1	.	17.4	38.6*	19.0	.	.
CC1(C)CCC(C)(C)c2cc(NC(=O)c3ccc(C(=O)O)cc3)ccc21	.	.	.	15.3	.	.
Cc1ccc(C)c(NC(=S)/C(=C(\[O-])c2ccc(OC(F)F)cc2)[n+]2ccccc2)c1	5.4	13.1	32.6*	2.6	12.9	3.4
Cc1ccc(NC(=O)/C=C/c2ccc([N+](=O)[O-])s2)c(C)c1	25.7	14.9	0.9	-11.9	3.9	12.7
COc1ccc(-c2nnc(SCc3cc(C)cc(C)c3)o2)cc1	10.9	0.4	2.4	-5.7	93.8*	-5.6
CCCC(CN1CCCC1CN1C(N)=NCC1Cc1ccccc1)N1CC(Cc2ccccc2)N(CCc2ccc(Cl)c(Cl)c2)C1=N (configuration not stated)	100.8*	.	.	.	100.5*	.
CC(=O)OCC1=C(C(=O)O)N2C(=O)[C@@H](NC(=O)CSc3ccncc3)[C@H]2SC1	99.7*	.	.	10.0	99.3*	.
CC[C@@H](C)[C@@H]1CN([C@@H](CN2CCC[C@H]2CN2C(N)=NC[C@H]2CC(C)C)C(C)C)C(=N)N1CCc1ccc(Cl)c(Cl)c1	99.9*	.	.	16.1	100.4*	.
O=C(Nc1ccc(F)cc1)Nc1cc(OCC(F)(F)F)cc(OCC(F)(F)F)c1	91.7*	11.2	2.9	-11.2	99.7*	3.2
CC(C)CC(NC(=O)c1nc[nH]c1C(=O)NC(CC(C)C)C(=O)OC(C)(C)C)C(=O)OC(C)(C)C (configuration not stated)	-8.6	.	.	.	-1.7	1.2
Cc1ccc(Cl)cc1N1CCN(C(=O)c2ccc(CS(=O)Cc3ccc(Cl)cc3)o2)CC1 (configuration not stated)	-8.0	3.7	20.8	15.0	96.4*	6.2
Cc1ccc([N+](=O)[O-])cc1S(=O)(=O)N(C(=O)c1ccncc1)c1ccc2oc3c(c2c1)CCCC3	-7.1	8.8	42.6*	4.6	46.3	-0.8
COc1ccc(N2C(=O)C(=Cc3ccc([N+](=O)[O-])cc3)N=C2C)c(OC)c1	3.5	.	.	.	-5.0	-7.7
